# According to PubChem BioAssay AID485297 (National Center for Advancing Translational Sciences (NCATS), 2010):
# Out of some 320,000 compounds screened, about 9,100 (2.8%) were called active. Another 3% or so got no clear call; they are omitted. Shown is part of a subset that was picked to be rich in actives. Values without a mark were called inactive. The call rests on the fitted dose curve; in most records, active means well fitted activation curve with a large enough effect; inconclusive means small, poorly fitted or top-dose-only effect; inactive means no such curve, though single readings can be large or run the other way.
# Assay: qHTS Assay for Rab9 Promoter Activators; further: nearly all actives have a fitted effect of over 60% in size; on activation, negative = inhibition: % of control where 0% means no effect
# Details: Huh7 Rab9 promoter-luciferase reporter, luminescence, 24 h; series mostly up to 9.22 µM; activation, negative = inhibition: at the top concentration
# Excerpt: NIH Chemical Genomics Center [NCGC] NIH Molecular Libraries Probe Production centers Network [MLPCN] MLPCN Grant: MH089537-01 Assay Submitter (PI): Yiannis A. Ioannou NCGC Assay Overview: Niemann Pick Type C (NPC) is a rare neurodegenerative lipidosis that is characterized by lipid storage in the endosomal/lysosomal system. Treatment modalities for this devastating disease are currently non-existent due to the severe obstacles associated with accessing the central nervous system with proteins or genes (Ioannou, 2000). We have developed a new paradigm, termed "Orphan Receptor Bypass Therapy" (ORByT), to address these disorders. This paradigm posits the existence of endogenous "suppressor" proteins whose expression can dramatically improve LSD pathogenesis. The goal is the identification/discovery of small chemical compounds that can modulate the expression of these proteins and provide a new treatment modality for these devastating disorders. One such protein whose overexpression reverses aspects of the NPC phenotype is Rab9. We have developed and optimized a cell based luciferase reporter assay in 1536 well format for the identification of up-regulators of the Rab9 promoter.
# The Rab9 promoter is cloned in front of the luciferase reporter gene, therefore […] promoter activation results in luciferase expression. Frozen stock of the Rab9 promoter transfected Huh7 cells were obtained from the laboratory of Dr. Yiannis Ioannou (The Mount Sinai School of Medicine, New York, NY). Cells were propagated and maintained at NCGC in medium containing RPMI-1640 supplemented with 10% FBS, 2mM L-glutamine, and 50ug/ml penicillin/streptomycin. Cells were harvested in and plated for assays in OP-MEM I reduced-serum medium supplemented with 10% FBS. The Amplite luciferase reporter gene assay kit was purchased from ABD Bioquest and prepared/stored according to manufacturers recommendations. qHTS Assay Setup: 1.Dispensed 5ul of Huh7 cells stably expressing Rab9-luciferase at a density of 1500 cells per well 1536-well plates. 2.Incubate cells at 37C, 5% CO2, and 95% humidity for 2 hours. 3.Transferred 23nl per well of compound in DMSO solution. 4.Incubated at 37C, 5% CO2, and 95% humidity for 24 hours. 5.Dispensed 3ul per well of Amplite reagent(ABD Bioquest) per well. 6.Incubate at ambient for 10 minutes. 7.Read using the luminescence protocol on the ViewLux plate reader (Perkin Elmer).
# Potency means the concentration at half of the fitted maximal effect.
SMILES,"activation, negative = inhibition [%]",Potency
COC(=O)Cc1[nH]n(-c2nc3ccccc3s2)c(=O)c1C(C)=Nc1ccc(OC)cc1,-29.5,
CN1CCN(c2ccc(NC(=O)c3ccccc3)cc2)CC1,,1.58 µM (active)
Cc1cc(NC(=O)c2ccco2)c(=O)n(Cc2c(F)cccc2Cl)c1,-1.33,
O=C(CSc1nnc(-c2ccco2)n1-c1ccccc1)NCCc1ccccc1,0.672,
Cc1c(NC(=O)CSc2nnc(-c3cccnc3)n2N)c(=O)n(-c2ccccc2)n1C,0.783,
COC(=O)c1ccc(-c2c(-c3ccccc3)ncc3cc(OC)c(OC)cc23)cc1,1.03,
CCCNS(=O)(=O)c1ccc(CCC(=O)NCc2cccnc2)cc1,-7.87,
COc1ccc2ccn(C)c2c1,-0.692,
O=C(Cn1nnc(-c2ccccc2)n1)NC(=O)NC1CCCC1,-3.17,
Cc1ccc(S(=O)(=O)N2CCCCC2)cc1C(=O)N1CCN(CCO)CC1,-5.51,
O=C(C1CCC1)N1CCN(S(=O)(=O)c2ccc([N+](=O)[O-])cc2)CC1,11.4,
CCOC(=O)c1cc(-c2ccccc2C)n(Cc2cc(C)no2)n1,-3.28,
COCCn1c(C)cc(C2=NNC(=Nc3ccc(F)cc3)SC2)c1C,,3.55 µM (active)
O=C(N/N=C/c1c(Cl)[nH]c2ccccc12)c1sc2ccccc2c1Cl,-0.784,
Nc1nc(COC(=O)CCC(=O)c2ccc(Cl)cc2)nc(Nc2ccccc2)n1,3.11,
Cc1ccc(C(=O)OCc2nc(N)nc(Nc3ccccc3C)n2)cc1,-1.45,
CSCC[C@H](NC(=O)OC(C)(C)C)C(=O)N/N=C/c1cc2ccc(C)cc2nc1Cl,0.316,
CCCCN(C(=O)C(CCSC)N1C(=O)c2ccccc2C1=O)c1c(N)n(CCC)c(=O)[nH]c1=O (centres undefined),0.148,
COc1cc(OC)c(NS(=O)(=O)c2cn(C)cn2)cc1Cl,-0.424,
Cc1nc(-c2ccc(F)cc2)c(CC(=O)N(C)CC(=O)Nc2c(C)cccc2C)s1,7.06,
O=c1c(-c2ccccc2)coc2cc(O)ccc12,,2.82 µM (active)
O=C(Nc1ccn(Cc2ccccc2)n1)c1n[nH]c([N+](=O)[O-])c1Cl,,0.355 µM (active)
O=C(O)c1cccc(NC(=S)N/N=C/c2c[nH]c3ccccc23)c1,,3.55 µM (active)
c1ccc(-n2nc3ccccc3n2)cc1,-3.95,
CCCn1c(N)c(C(=O)CSc2nnc3n2CCCCC3)c(=O)[nH]c1=O,-0.366,
Clc1cccc(N=C2NN=C(c3ccc4c(c3)OCCO4)CS2)c1,,3.55 µM (active)
CCc1ccc(NC(=O)N2CCN(c3ccccc3)CC2)cc1,14.7,

SMILES,"activation, negative = inhibition [%]",Potency
O=C(CCc1ccccc1)NNc1ccc(F)cc1,-0.275,
COc1ccc(Cn2c(=S)[nH]c3cc(C(=O)N4CCCCC4)ccc3c2=O)cc1,1.59,
CCc1ccccc1NC(=O)CSc1nnc(-c2ccncc2)o1,-3.31,
CN1CCN(S(=O)(=O)c2ccc(NC(=S)NC(=O)C3CC3)cc2)CC1,2.23,
Cc1cccc(NC(=S)NCCc2ccc(Cl)cc2)c1C,-1.92,
CSCCC(NC(=O)c1ccco1)C(=O)NCCc1ccc(F)cc1 (centres undefined),8.75,
CC(=O)c1cc(C#N)c(SCC(=O)C(C)(C)C)nc1C,,2.51 µM (active)
Cc1ccc(-c2noc(C3CCCN(C(=O)c4cccc(Cl)c4)C3)n2)o1 (centres undefined),,3.55 µM (active)
CN(CC(=O)Nc1ccc(F)cc1)CC(=O)N1CCCCC1,-1.1,
O=C(CCNS(=O)(=O)c1ccccc1)NCCSc1ccc(Br)cc1,-2.67,
O=C(Nc1ccccc1F)c1ccc(S(=O)(=O)N2CCCCCC2)cc1,24.5,
Cc1cccc(C)c1NC(=O)C(Cl)C(=O)c1ccccc1 (centres undefined),0.571,
COc1ccccc1-c1oc2ccccc2c1C#CCCCCO,-1.32,
Cc1ccc(O)c(CNc2nc3ccccc3[nH]2)c1,6.94,
CC(=O)Nc1ccc(NC(=O)C(NS(=O)(=O)c2ccc3c(c2)OCCO3)C(C)C)cc1 (centres undefined),-7.1,
O=C(c1cc(COc2c(F)cccc2F)on1)N1CCSCC1,,3.16 µM (active)
Cc1ccc(-c2cn(S(=O)(=O)c3cccc([N+](=O)[O-])c3)nc2N)cc1,-1.36,
CCOC(=O)c1sc(NC(=O)c2sc(C)nc2C)nc1C,-29.6,
CCCCSc1nnc(-c2ccc(NC(=O)CC)cc2)n1C,-0.478,
O=C(CSc1nnc(Nc2ccccc2)s1)Nc1cccnc1Cl,0.496,
Cc1ccc(C)c(OCC(=O)NNC(=O)C2CCC2)c1,-2.73,
Cc1cccc(NC(=O)c2ccc3nsnc3c2)c1C,-0.457,
COc1ccc(-c2nc(SCC(=O)N3CCCC3)n[nH]2)cc1,-0.426,
CS(=O)(=O)c1ccc2nc(NC(=O)c3ccc(Cl)nc3)sc2c1,10.6,
Cc1cc(C(=O)CSc2nc(N)cc(=O)[nH]2)c(C)n1Cc1ccco1,-17.4,
COCCNc1nc2nonc2nc1N1CCCC1c1nccs1 (centres undefined),-11.2,
O=C(COC(=O)CNC(=O)c1ccccc1F)NCC(F)(F)F,-1.45,
